Results taken from the supplement of paper PMC10849652.
Targets with a hit are over-represented here; the source holds about 7,900 in all. About 0.6% of all pairs of compound and target were hits.

Tests used:
Experiment in all cases: log2 fold change, soluble protein after heating vs DMSO (PISA); higher = thermal stabilisation; K562 cells, 10 uM, 30 min; active = over 0.2 and 3.5 SD of the protein, either way, in both replicates (recomputed)
erlotinib = compound: C#Cc1cccc(Nc2ncnc3cc(OCCOC)c(OCCOC)cc23)c1 [erlotinib]
Summary of the method: (§1)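 Soluble protein was quantified by TMTpro 16plex LC-MS/MS after channel sums were equalised. It was obtained as the supernatant after 21,000xg for 90 min from pooled aliquots of K562 cells (2×10^6 cells/mL, 10 μM compound, 30 min) heated for 3 min across 48°C-58°C and extracted in PBS with 0.5% NP-40 at 4°C. Thermal stability values are relative to control samples and come from duplicates. They are given as log2 fold changes.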

[1] = compound: C/C(=N\NC(=O)C1=CC(=CC=C1)S(=O)(=O)N2CCOCC2)/C3=C(C=CC(=C3)Cl)O
Summary of the method: as §1

[2] = compound: C1=CC(=C(C=C1Cl)C2=NC3=NC=CN=C3C(=N2)NC4=CC=NC=C4)F
Summary of the method: as §1

[3] = compound: C1=CC(=CC=C1C2=NC3=C(N2)C=C(C=C3)C(=O)N)OC4=CC=C(C=C4)Cl
Summary of the method: as §1

[4] = compound: C1=CC2=C(C=CC(=C2)/C=C\3/C(=O)NC(=NCC4=CC=CS4)S3)N=C1
Summary of the method: as §1

[5] = compound: C1=CC2=NC=CN=C2C=C1/C=C/3\C(=O)NC(=O)S3
Summary of the method: as §1

[6] = compound: C1=CC=C(C=C1)C2=NC(=C(N2)C3=CC=NC=C3)C4=CC(=C(C=C4)Cl)O
Summary of the method: as §1

[7] = compound: C1=CC=C2C(=C1)C3=NNC4=CC=CC(=C43)C2=O
Summary of the method: as §1

[8] = compound: C1CCN(C1)C(=O)NC2=CC=CC(=C2)NC3=NC=C(C(=N3)NCCC4=CN=CN4)Br
Summary of the method: as §1

[9] = compound: C1CN(CCC1(CC2=CC=C(C=C2)Cl)N)C3=NC=NC4=C3C=CN4
Summary of the method: as §1

Measured: log2 fold change

POP1 (UniProt Q99575)
inactive: erlotinib -0.01 | [1] 0.028 | [2] -0.015 | [3] 0.029 | [4] -0.011 | [5] 0.022 | [6] 0.017 | [7] -0.016 | [8] 0 | [9] -0.01

POLD1 (UniProt P28340)
Sequence of UniProt P28340 (P28340 whole entry, looked up): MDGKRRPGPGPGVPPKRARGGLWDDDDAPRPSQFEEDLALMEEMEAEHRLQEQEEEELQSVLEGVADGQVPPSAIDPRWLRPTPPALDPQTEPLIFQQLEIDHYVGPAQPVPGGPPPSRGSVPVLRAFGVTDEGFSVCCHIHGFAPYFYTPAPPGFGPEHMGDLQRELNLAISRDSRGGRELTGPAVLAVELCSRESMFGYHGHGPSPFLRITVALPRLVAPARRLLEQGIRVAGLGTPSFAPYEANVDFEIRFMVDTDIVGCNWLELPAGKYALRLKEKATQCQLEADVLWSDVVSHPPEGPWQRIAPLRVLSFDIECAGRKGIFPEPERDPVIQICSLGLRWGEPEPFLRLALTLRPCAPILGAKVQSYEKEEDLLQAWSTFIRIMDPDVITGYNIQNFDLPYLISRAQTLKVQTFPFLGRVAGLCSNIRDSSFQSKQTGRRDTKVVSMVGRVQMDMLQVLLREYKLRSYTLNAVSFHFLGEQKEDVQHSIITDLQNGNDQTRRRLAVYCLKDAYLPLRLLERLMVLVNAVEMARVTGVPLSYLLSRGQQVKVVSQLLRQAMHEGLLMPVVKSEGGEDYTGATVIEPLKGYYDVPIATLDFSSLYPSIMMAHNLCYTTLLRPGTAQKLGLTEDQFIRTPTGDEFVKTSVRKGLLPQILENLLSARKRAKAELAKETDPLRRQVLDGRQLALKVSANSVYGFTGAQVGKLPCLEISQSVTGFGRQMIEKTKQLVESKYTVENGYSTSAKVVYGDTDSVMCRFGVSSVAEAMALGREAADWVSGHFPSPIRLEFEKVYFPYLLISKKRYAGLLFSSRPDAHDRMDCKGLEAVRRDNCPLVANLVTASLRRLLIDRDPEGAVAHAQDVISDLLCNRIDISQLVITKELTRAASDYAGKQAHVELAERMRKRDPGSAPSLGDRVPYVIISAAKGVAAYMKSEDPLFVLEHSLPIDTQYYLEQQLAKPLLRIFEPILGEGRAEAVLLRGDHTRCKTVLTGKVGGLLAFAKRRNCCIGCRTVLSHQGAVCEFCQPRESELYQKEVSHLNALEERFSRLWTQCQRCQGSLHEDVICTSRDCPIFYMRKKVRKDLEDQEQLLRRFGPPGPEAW
inactive: erlotinib 0.063 | [1] 0.039 | [2] -0.009 | [3] -0.016 | [4] 0.023 | [5] -0.024 | [6] 0.05 | [7] -0.058 | [8] -0.02 | [9] -0.022

PRPF4B (UniProt Q13523)
Sequence of UniProt Q13523 (Q13523 whole entry, looked up): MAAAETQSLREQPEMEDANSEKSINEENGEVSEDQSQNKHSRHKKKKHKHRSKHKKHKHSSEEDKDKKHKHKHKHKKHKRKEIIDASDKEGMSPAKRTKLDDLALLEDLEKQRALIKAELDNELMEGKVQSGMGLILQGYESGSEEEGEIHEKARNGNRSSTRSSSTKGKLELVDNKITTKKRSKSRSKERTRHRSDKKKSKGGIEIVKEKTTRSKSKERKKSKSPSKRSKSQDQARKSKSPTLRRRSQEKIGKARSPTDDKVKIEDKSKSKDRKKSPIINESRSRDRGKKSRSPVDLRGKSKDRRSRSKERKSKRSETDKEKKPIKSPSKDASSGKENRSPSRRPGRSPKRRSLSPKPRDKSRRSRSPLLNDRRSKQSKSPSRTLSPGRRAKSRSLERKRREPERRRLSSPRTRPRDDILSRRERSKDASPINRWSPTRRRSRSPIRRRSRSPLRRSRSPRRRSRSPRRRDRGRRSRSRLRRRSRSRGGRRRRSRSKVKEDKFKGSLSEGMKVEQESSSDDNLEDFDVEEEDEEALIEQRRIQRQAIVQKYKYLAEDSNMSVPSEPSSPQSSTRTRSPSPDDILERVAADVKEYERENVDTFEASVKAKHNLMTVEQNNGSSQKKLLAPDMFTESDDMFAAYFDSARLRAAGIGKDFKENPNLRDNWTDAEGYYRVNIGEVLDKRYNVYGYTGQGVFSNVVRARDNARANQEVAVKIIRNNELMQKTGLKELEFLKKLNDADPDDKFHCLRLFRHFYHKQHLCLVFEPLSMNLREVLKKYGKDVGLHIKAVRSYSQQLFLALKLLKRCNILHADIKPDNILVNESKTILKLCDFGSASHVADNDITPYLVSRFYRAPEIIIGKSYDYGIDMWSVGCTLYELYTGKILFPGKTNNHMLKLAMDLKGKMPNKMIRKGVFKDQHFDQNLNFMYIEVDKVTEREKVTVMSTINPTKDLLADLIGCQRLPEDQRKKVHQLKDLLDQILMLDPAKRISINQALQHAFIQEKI
inactive: erlotinib 0.002 | [1] 0.044 | [2] -0.213 | [3] 0.074 | [4] -0.046 | [5] -0.064 | [6] -0.14 | [7] -0.12 | [8] -0.103 | [9] -0.113

POLR2A (UniProt P24928)
inactive: erlotinib -0.018 | [1] -0.019 | [2] -0.008 | [3] 0.024 | [4] 0.013 | [5] 0.039 | [6] 0.019 | [7] 0.026 | [8] 0.111 | [9] -0.042

PHAX (UniProt Q9H814)
inactive: erlotinib -0.004 | [1] 0.042 | [2] 0.045 | [3] 0.009 | [4] 0.023 | [5] 0.054 | [6] -0.047 | [7] -0.101 | [8] -0.013 | [9] 0.059

PIK3CD (UniProt O00329)
inactive: erlotinib -0.044 | [1] -0.224 | [2] 0.095 | [3] 0.181 | [4] 0.114 | [5] 0.241 | [6] -0.052 | [7] -0.063 | [8] -0.077 | [9] -0.013

PSMD8 (UniProt P48556)
Sequence of UniProt P48556 (P48556 whole entry, looked up): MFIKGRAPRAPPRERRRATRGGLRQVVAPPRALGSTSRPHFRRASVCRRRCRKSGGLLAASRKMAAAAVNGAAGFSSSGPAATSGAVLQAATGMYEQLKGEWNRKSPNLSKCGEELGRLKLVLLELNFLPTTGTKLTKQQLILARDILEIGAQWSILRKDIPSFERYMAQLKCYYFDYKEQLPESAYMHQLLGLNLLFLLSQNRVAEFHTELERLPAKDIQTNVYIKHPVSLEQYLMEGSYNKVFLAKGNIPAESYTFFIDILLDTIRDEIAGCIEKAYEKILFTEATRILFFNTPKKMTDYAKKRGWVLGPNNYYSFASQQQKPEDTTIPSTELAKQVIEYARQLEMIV
inactive: erlotinib -0.045 | [1] -0.096 | [2] -0.046 | [3] 0.023 | [4] -0.027 | [5] -0.031 | [6] 0.036 | [7] 0.039 | [8] 0.055 | [9] -0.031

PTDSS1 (UniProt P48651)
inactive: erlotinib -0.076 | [1] -0.12 | [2] -0.099 | [3] 0.045 | [4] -0.031 | [5] -0.114 | [6] 0.03 | [7] 0.041 | [8] 0.016 | [9] -0.058

PTGFRN (UniProt Q9P2B2)
Sequence of UniProt Q9P2B2 (Q9P2B2 whole entry, looked up): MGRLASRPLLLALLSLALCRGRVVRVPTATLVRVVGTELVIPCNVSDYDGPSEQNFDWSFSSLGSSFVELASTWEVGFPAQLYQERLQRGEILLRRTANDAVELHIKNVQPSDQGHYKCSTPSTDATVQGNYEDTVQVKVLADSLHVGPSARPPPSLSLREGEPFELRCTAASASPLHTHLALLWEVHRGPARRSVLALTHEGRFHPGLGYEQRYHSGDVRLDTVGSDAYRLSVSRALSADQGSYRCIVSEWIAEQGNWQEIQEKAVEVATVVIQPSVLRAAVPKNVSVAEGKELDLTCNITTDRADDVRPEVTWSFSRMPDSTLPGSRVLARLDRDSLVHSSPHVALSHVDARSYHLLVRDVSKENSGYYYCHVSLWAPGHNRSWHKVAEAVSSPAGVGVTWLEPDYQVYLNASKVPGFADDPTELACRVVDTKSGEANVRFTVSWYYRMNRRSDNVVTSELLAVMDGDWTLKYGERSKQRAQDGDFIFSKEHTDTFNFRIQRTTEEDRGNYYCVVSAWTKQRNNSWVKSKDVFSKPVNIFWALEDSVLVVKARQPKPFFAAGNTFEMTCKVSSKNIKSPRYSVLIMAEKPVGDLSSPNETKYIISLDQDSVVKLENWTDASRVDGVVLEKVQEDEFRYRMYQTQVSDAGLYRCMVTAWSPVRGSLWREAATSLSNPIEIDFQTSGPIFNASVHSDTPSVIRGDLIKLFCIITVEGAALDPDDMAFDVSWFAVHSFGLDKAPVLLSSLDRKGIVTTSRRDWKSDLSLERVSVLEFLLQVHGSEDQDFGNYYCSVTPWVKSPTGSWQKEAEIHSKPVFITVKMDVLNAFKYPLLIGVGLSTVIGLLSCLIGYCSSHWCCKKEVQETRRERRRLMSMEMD
inactive: erlotinib 0.019 | [1] -0.006 | [2] 0.021 | [3] 0 | [4] -0.034 | [5] 0.01 | [6] 0.015 | [7] -0.053 | [8] -0.027 | [9] 0.11

PTP4A1 (UniProt Q93096)
Sequence of UniProt Q93096 (Q93096 whole entry, looked up): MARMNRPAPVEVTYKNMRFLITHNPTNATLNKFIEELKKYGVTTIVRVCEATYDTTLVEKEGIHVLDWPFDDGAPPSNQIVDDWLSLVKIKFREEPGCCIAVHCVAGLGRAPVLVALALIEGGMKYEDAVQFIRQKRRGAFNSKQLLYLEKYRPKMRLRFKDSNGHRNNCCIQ
inactive: erlotinib 0.053 | [1] 0.083 | [2] 0.134 | [3] 0.037 | [4] -0.042 | [5] 0.038 | [6] 0.062 | [7] 0.027 | [8] -0.096 | [9] -0.127

PATL1 (UniProt Q86TB9)
Sequence of UniProt Q86TB9 (Q86TB9 whole entry, looked up): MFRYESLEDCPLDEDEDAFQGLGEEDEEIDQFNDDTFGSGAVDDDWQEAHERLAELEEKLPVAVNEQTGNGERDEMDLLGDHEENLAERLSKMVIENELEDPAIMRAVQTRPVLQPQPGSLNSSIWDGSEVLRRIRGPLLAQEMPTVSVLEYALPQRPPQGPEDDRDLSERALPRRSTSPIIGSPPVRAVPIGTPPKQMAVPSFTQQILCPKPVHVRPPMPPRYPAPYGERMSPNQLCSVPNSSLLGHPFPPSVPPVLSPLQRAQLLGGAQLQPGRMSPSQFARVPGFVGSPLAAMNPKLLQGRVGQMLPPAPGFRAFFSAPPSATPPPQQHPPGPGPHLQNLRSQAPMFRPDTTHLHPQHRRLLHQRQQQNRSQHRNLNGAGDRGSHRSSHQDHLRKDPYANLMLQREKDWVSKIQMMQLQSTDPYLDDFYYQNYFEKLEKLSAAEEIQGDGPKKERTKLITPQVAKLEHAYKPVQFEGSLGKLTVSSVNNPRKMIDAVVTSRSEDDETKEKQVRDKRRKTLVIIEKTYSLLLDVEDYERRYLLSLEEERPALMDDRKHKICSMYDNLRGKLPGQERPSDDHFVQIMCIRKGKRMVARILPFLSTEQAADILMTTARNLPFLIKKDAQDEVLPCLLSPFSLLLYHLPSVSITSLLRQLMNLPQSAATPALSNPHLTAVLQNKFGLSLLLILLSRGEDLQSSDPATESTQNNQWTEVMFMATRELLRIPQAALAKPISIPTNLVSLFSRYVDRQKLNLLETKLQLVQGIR
inactive: erlotinib 0.044 | [1] 0.13 | [2] -0.021 | [3] 0.048 | [4] 0.01 | [5] -0.233 | [6] -0.075 | [7] 0.029 | [8] -0.071 | [9] -0.052

PARP1 (UniProt P09874)
inactive: erlotinib 0.076 | [1] 0.135 | [2] 0.042 | [3] -0.005 | [4] 0.098 | [5] -0.042 | [6] 0.137 | [7] 0.35 | [8] -0.078 | [9] -0.042

PHKG2 (UniProt P15735)
Sequence of UniProt P15735 (P15735 whole entry, looked up): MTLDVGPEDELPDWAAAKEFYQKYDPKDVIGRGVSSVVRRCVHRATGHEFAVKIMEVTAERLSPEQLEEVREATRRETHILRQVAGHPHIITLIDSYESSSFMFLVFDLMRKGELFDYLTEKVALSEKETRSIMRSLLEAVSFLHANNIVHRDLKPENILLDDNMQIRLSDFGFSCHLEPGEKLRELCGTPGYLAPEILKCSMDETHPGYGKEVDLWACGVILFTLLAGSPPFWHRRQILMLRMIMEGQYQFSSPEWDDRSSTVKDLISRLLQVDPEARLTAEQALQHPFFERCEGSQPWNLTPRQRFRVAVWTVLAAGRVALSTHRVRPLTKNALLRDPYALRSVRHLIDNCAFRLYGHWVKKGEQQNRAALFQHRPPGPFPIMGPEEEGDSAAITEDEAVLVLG
inactive: erlotinib -0.067 | [1] -0.078 | [2] 0.021 | [3] -0.003 | [4] -0.055 | [5] -0.113 | [6] 0.034 | [7] 0.076 | [8] -0.159 | [9] 0.029

PTGR2 (UniProt Q8N8N7)
Sequence of UniProt Q8N8N7 (Q8N8N7 whole entry, looked up): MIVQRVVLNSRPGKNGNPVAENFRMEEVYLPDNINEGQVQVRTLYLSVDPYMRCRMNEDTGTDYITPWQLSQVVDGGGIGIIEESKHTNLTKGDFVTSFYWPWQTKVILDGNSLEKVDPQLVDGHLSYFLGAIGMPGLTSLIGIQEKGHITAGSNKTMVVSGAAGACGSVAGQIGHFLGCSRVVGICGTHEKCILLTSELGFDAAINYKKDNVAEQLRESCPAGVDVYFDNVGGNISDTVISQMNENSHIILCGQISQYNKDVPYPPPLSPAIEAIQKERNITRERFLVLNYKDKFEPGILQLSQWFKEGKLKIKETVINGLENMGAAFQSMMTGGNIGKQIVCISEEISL
inactive: erlotinib -0.015 | [1] -0.027 | [2] 0.016 | [3] -0.023 | [4] 0.365 | [5] -0.01 | [6] 0.062 | [7] 0.056 | [8] -0.023 | [9] 0.131

PRG4 (UniProt Q92954)
inactive: erlotinib 0.002 | [1] -0.109 | [2] 0.011 | [3] -0.085 | [4] 0.15 | [5] 0.024 | [6] -0.139 | [7] -0.171 | [8] -0.143 | [9] 0.031
